# Experimental data as given in PubChem BioAssay (Tox21).
# Records with an inconclusive call do not appear. A call without a number means that no potency is given here. Active and inactive are the calls of the source. Unless noted, calls follow the shape of the full dose curve.
# Experiments:
# [1] = Nuclear factor erythroid 2-related factor 2/antioxidant responsive element (Nrf2/ARE) small molecule agonists: qHTS cell viability counter screen in human keratinocytes (AID 1919968; active = well fitted curve in the direction sought with a large enough effect in the repeat runs; an effect the other way counts as inactive or inconclusive; also: nearly all actives have a fitted effect of over 55% in size)
# How it was run: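 Seed 1,500 KeratinoSens cells per well, then incubate 5 h at 37 C/5% CO2. Add compounds in DMSO and incubate 23 h. Add CellTiter-Fluor, wait 1 h and read fluorescence.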
# [2] = Nuclear factor erythroid 2-related factor 2/antioxidant responsive element (Nrf2/ARE) small molecule agonists: luciferase reporter gene qHTS assay in human keratinocytes (AID 1919969); also: nearly all actives have a fitted effect of over 35% in size
# [3] = target: Gonadotropin-releasing hormone receptor (Homo sapiens) (UniProt P30968); experiment: Human gonadotropin-releasing hormone receptor (GnRHR) small molecule agonists, calcium flux assay in GnRHR-HEK293 cells (AID 1920063); also: nearly all actives have a fitted effect of over 35% in size
# Gonadotropin-releasing hormone receptor (Homo sapiens), sequence (P30968 whole entry, looked up): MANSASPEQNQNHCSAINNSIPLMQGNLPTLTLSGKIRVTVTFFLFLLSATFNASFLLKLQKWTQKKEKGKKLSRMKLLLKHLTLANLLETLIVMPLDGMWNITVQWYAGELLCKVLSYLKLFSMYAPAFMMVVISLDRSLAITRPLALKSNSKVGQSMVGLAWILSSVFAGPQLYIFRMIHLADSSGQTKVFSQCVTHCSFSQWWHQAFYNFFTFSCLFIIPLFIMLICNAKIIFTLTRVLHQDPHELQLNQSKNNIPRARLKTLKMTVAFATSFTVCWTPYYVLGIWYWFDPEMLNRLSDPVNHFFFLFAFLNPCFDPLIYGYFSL
# How it was run: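 Cells: HEK293 stably expressing human GnRHR. Steps: overnight (18 h) culture, 1 h calcium dye loading at 37 C, compound addition, kinetic fluorescence read at 480/540 nm. Each compound tested at 15 concentrations in triplicate.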
# [4] = target: KiSS-1 receptor (Homo sapiens) (UniProt Q969F8); experiment: Human kisspeptin (KISS1R) small molecule agonists, calcium flux assay in KISS1R-HEK293 cells (AID 1920064; active = well fitted curve in the direction sought with a large enough effect in the repeat runs; an effect the other way counts as inactive or inconclusive)
# KiSS-1 receptor (Homo sapiens), sequence (Q969F8 whole entry, looked up): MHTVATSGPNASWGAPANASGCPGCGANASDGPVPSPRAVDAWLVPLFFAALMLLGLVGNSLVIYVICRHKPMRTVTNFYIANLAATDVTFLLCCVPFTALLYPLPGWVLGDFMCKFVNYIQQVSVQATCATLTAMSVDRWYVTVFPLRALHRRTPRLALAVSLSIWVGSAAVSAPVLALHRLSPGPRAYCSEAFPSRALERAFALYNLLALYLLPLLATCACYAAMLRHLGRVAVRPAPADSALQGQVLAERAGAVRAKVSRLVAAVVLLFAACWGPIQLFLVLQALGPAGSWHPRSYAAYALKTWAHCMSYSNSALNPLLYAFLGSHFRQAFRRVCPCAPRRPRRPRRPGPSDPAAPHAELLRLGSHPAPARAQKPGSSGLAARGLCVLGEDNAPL
# How it was run: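 Cells plated and incubated 18 h; dye added, 1 h at 37 C; compounds in DMSO pinned in; signal read at 480/540 nm every second for 3 min. Each compound tested at 15 concentrations in triplicate.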
# [5] = G protein-coupled receptor (GPCR) small molecule agonists, calcium flux assay: HEK293 wild type cell line counter screen (AID 1920065)
# How it was run: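 Counter-screen of the Tox21 10K library for non-specific calcium release: dye-loaded cells received compounds in DMSO and were monitored by kinetic fluorescence (480/540 nm, 3 min). Fifteen concentrations, run in triplicate.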
# [6] = p53 small molecule agonists, cell-based qHTS assay with rat liver microsomes (AID 1963578)
# How it was run: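 Read-out is beta-lactamase reporter fluorescence (LiveBLAzer, 2 h, room temperature, dark) in p53RE-bla cells treated 16 h at 37 C with compound, rat liver microsomes and NADPH, both 0.5 mg/mL final.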
# [7] = p53 small molecule agonists, cell-based qHTS assay with human liver microsomes: qHTS cell viability counter screen (AID 1963579); also: nearly all actives have a fitted effect of over 45% in size
# How it was run: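 Cells carrying the p53 response-element beta-lactamase reporter are treated for 16 h at 37 C with test compounds in the presence of human liver microsomes and NADPH (both 0.5 mg/mL final); ATP-based CellTiter-Glo luminescence then reports viability.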
# [8] = p53 small molecule agonists, cell-based qHTS assay with rat liver microsomes: qHTS cell viability counter screen (AID 1963580); also: nearly all actives have a fitted effect of over 45% in size
# How it was run: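 HCT-116 p53RE-bla, 4,000 cells/well, 5 h pre-incubation; cpd + rat liver microsomes 0.5 mg/mL + NADPH 0.5 mg/mL (final); 16 h, 37 C; CellTiter-Glo, 30 min RT; luminescence.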
# [9] = p53 small molecule agonists, cell-based qHTS assay: qHTS cell viability counter screen (AID 1963581); also: nearly all actives have a fitted effect of over 45% in size
# How it was run: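 Cells: HCT-116 with p53 response element-driven beta-lactamase. Treatment: 16 h, 37 C, compounds in DMSO. Read: CellTiter-Glo luminescence after 30 min RT.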
# [10] = p53 small molecule agonists, cell-based qHTS assay (AID 1963582; active = well fitted activation curve with a large enough effect in the signal ratio in the repeat runs, not every such curve was filed as active; the % refers to the signal ratio)
# How it was run: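 Quantitative HTS in p53RE-bla cells: after a 5 h settling period, compounds delivered in DMSO were left on cells for 16 h at 37 C, and reporter induction was measured as fluorescence following 2 h substrate loading.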
# [11] = target: 5-hydroxytryptamine receptor 2A (Homo sapiens) (UniProt P28223); experiment: 5-hydroxytryptamine receptor 2A (HTR2A) small molecule antagonists, cell-based qHTS assay (AID 1963586); also: nearly all actives have a fitted effect of over 45% in size; also: potency is read from the fitted curve at half-maximal effect
# 5-hydroxytryptamine receptor 2A (Homo sapiens), sequence (P28223 whole entry, looked up): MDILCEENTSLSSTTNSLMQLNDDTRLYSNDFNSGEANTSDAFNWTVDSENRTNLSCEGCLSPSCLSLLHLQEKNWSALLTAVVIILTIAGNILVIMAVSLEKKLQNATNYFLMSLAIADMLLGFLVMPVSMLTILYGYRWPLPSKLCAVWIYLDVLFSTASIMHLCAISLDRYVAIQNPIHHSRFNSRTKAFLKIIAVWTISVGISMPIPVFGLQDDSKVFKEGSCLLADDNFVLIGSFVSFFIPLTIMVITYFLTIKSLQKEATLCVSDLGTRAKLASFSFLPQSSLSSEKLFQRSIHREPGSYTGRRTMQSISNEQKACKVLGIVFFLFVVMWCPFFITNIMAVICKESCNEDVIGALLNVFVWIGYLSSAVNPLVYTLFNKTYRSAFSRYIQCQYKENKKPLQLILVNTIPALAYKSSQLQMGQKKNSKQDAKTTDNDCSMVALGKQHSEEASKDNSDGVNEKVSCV
# How it was run: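 Antagonist-mode intracellular calcium assay: DOI (4 nM) added after 5 min compound pre-incubation at room temperature to dye-loaded HTR2A-CHO cells. Fluorescence followed for 3 min, sampled every second.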
# [12] = target: 5-hydroxytryptamine receptor 2A (Homo sapiens) (UniProt P28223); experiment: 5-hydroxytryptamine receptor 2A (HTR2A) small molecule agonists, cell-based qHTS assay (AID 1963587); also: nearly all actives have a fitted effect of over 30% in size
# How it was run: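 Kinetic calcium-flux fluorescence (2 min, 1 sec intervals) after compound addition in agonist mode. HTR2A-CHO cells were cultured 18 h, then dye-loaded 1 h at 37 C.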
# [13] = target: Muscarinic acetylcholine receptor M1 (Homo sapiens) (UniProt P11229); experiment: Cholinergic receptor muscarinic 1 (CHRM1) small molecule agonists, cell-based qHTS assay (AID 1963589); also: nearly all actives have a fitted effect of over 35% in size
# Muscarinic acetylcholine receptor M1 (Homo sapiens), sequence (P11229 whole entry, looked up): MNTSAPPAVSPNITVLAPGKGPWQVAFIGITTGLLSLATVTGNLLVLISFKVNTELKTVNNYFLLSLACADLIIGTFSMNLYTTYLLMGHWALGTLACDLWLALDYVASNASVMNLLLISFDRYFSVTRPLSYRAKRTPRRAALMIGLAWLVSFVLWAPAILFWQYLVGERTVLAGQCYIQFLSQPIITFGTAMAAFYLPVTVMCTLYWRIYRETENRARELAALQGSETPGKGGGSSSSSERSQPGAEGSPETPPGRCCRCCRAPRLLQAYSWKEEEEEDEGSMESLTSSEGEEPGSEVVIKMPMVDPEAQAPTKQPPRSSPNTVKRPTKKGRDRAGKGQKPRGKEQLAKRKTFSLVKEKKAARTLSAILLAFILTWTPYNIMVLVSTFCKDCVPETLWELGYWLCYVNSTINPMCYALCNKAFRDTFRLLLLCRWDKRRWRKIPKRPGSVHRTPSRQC
# How it was run: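 Agonist-mode qHTS in CHO cells stably carrying human muscarinic M1. Intracellular calcium is tracked by fluorescence every second after compound transfer; each compound runs at 15 concentrations in three independent runs.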
# [14] = cAMP Responsive Elements (CRE) small molecule agonists, cell-based qHTS assay (AID 1963590)
# How it was run: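 Agonist mode qHTS in CRE-bla HEK 293T cells: compounds dosed from DMSO for 3 h at 37 C/5% CO2, followed by LiveBLAzer B/G FRET substrate for 2 h at room temperature.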
# [15] = cAMP Responsive Elements (CRE) small molecule antagonists, cell-based qHTS assay (AID 1963591; active = well fitted inhibition curve with a large enough effect in the signal ratio in the repeat runs, not every such curve was filed as active; the % refers to the signal ratio)
# How it was run: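 Antagonist mode: test compounds are co-incubated with the adenylyl cyclase activator NKH477 (0.25 uM final) on CRE-bla HEK293T cells for 3 h at 37 °C, followed by LiveBLAzer substrate loading.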
# [16] = target: Beta-2 adrenergic receptor (Homo sapiens) (UniProt P07550); experiment: Adrenergic beta2 receptor (ADRB2) small molecule antagonists, cell-based qHTS assay (AID 1963592); also: series mostly up to about 92 µM; nearly all actives have a fitted effect of over 50% in size
# Beta-2 adrenergic receptor (Homo sapiens), sequence (P07550 whole entry, looked up): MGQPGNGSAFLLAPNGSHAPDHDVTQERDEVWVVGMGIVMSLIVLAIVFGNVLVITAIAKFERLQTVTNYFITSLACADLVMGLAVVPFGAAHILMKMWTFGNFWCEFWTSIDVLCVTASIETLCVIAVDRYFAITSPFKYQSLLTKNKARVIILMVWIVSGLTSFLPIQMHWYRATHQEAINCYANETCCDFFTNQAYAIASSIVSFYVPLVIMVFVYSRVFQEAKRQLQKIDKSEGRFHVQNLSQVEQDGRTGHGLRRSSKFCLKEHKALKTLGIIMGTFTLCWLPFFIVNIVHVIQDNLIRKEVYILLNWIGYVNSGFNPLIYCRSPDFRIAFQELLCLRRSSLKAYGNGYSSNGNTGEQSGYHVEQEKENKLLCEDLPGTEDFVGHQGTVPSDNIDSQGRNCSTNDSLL
# How it was run: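 Cells (CHO, stable ADRB2 overexpression) incubated 18-20hr at 37C; compounds added from DMSO; agonist mix (1nM isoproterenol, 100uM IBMX, 25uM Ro-20-1724) added; 0.5hr RT; d2-cAMP and anti-cAMP-cryptate added; 1hr RT; 665/615 nm read.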
# [17] = target: D(2) dopamine receptor (Homo sapiens) (UniProt P14416); experiment: Dopamine D2 receptor (DRD2) small molecule agonists, cell-based qHTS assay (AID 1963594); also: nearly all actives have a fitted effect of over 35% in size
# D(2) dopamine receptor (Homo sapiens), sequence (P14416 whole entry, looked up): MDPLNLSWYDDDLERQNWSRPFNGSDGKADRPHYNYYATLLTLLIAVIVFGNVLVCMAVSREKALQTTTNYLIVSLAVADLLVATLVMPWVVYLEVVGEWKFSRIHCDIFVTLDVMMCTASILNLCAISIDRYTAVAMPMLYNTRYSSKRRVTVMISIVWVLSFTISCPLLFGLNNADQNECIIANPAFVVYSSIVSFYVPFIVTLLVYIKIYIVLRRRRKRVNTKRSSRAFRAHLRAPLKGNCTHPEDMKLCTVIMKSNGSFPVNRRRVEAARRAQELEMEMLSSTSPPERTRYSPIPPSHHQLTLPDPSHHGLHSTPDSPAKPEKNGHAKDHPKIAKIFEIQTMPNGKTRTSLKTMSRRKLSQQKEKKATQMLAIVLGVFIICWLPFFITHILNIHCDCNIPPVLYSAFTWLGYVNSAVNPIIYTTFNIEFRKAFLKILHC
# How it was run: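 cAMP accumulation in DRD2-HEK293 cells measured by HTRF after 1 h detection; compounds added 10 min before NKH477 (200nM […]) forskolin-analogue stimulation, 30 min at room temperature, with Ro20-1724 present at 0.1 mM final.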
# [18] = target: D(2) dopamine receptor (Homo sapiens) (UniProt P14416); experiment: Dopamine D2 receptor (DRD2) small molecule antagonists, cell-based qHTS assay (AID 1963595; active = well fitted inhibition curve with a large enough effect in the signal ratio in the repeat runs, with a control signal flat; the % refers to the signal ratio)
# How it was run: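 Stable D2 receptor HEK293 line, 24 h after seeding. Compound preincubated 10 min, then quinpirole (12 nM) with forskolin analogue NKH477 (200 nM), 30 min, room temperature. Detection by time-resolved FRET of cAMP.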
# [19] = target: Muscarinic acetylcholine receptor M1 (Homo sapiens) (UniProt P11229); experiment: Cholinergic receptor muscarinic 1 (CHRM1) small molecule antagonists, cell-based qHTS assay (AID 1963588); also: nearly all actives have a fitted effect of over 40% in size; also: potency is read from the fitted curve at half-maximal effect
# How it was run: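 CHRM1-CHO calcium-flux assay, antagonist mode. Cells were seeded 18 h, dye-loaded 1 h at 37 C and given compound for 5 min at RT, then acetylcholine was added at 50nM. FDSS fluorescence was read 3 min; 15 concentrations, three runs.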
# [20] = target: Beta-2 adrenergic receptor (Homo sapiens) (UniProt P07550); experiment: Adrenergic beta2 receptor (ADRB2) small molecule agonists, cell-based qHTS assay (AID 1963593);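 also: CHO cells stably overexpressing human ADRB2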
# How it was run: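 CHO cells stably over-expressing ADRB2 were plated overnight at 37C, then dosed with compounds plus a stimulation mix containing 100uM IBMX and 25uM Ro-20-1724 for 0.5hr at room temperature. cAMP was measured by HTRF competition, 1hr.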
Structure (SMILES),Potency [1],Potency [2],Potency [3],outcome [4],outcome [5],Potency [6],Potency [7],Potency [8],Potency [9],Potency [10],Potency [11],Potency [12],Potency [13],Potency [14],Potency [15],Potency [16],Potency [17],Potency [18],Potency [19],Potency [20]
CC(CNC1CCCCC1)OC(=O)c1ccccc1 (stereo not given),inactive,inactive,inactive,inactive,inactive,inactive,inactive,inactive,inactive,inactive,inactive,inactive,inactive,inactive,inactive,inactive,inactive,inactive,–,–
CCN(CC)CCOCCOC(=O)C1(c2ccccc2)CCCC1,inactive,inactive,inactive,inactive,inactive,inactive,inactive,inactive,inactive,inactive,–,inactive,inactive,inactive,inactive,inactive,inactive,inactive,0.13 µM (active),inactive
O=C(O)c1cccc(C(=O)O)c1C(=O)O,inactive,inactive,inactive,inactive,inactive,inactive,inactive,inactive,inactive,inactive,–,inactive,inactive,inactive,–,inactive,inactive,inactive,inactive,–
COC(=O)CCCCCCCCC(=O)OC,inactive,inactive,inactive,inactive,inactive,inactive,inactive,inactive,inactive,inactive,–,–,inactive,–,inactive,–,–,inactive,inactive,inactive
CN(C)CCN1CCOCC1,inactive,inactive,inactive,inactive,inactive,inactive,inactive,inactive,inactive,inactive,–,inactive,–,inactive,inactive,inactive,inactive,inactive,inactive,–
CN(C)CCOC1=Cc2ccccc2Sc2ccc(Cl)cc21,inactive,inactive,inactive,inactive,inactive,–,–,inactive,–,–,–,inactive,inactive,inactive,inactive,inactive,inactive,–,inactive,inactive
CC(=O)CC(c1ccc([N+](=O)[O-])cc1)c1c(O)c2ccccc2oc1=O (stereo not given),inactive,inactive,inactive,inactive,inactive,inactive,inactive,inactive,inactive,inactive,inactive,inactive,inactive,inactive,inactive,–,inactive,inactive,inactive,inactive
CCCCCCCC/C=C\CCCCCCCCCCCC(=O)O,inactive,inactive,inactive,inactive,inactive,inactive,inactive,inactive,inactive,inactive,inactive,inactive,inactive,inactive,–,inactive,inactive,inactive,inactive,–
SCCCCCCCCS,inactive,inactive,inactive,inactive,inactive,inactive,inactive,inactive,inactive,inactive,inactive,inactive,inactive,inactive,–,inactive,inactive,inactive,inactive,inactive
CC(C)C[C@@H]1[C@H](c2ccccc2)OC(=O)N1CCCN1CCCCCC1,inactive,inactive,inactive,inactive,inactive,inactive,inactive,inactive,inactive,inactive,2.59 µM (active),inactive,inactive,–,inactive,inactive,inactive,inactive,–,–
CCCCCCCCCC=O,inactive,inactive,inactive,inactive,inactive,inactive,inactive,inactive,inactive,inactive,inactive,inactive,inactive,–,–,inactive,–,inactive,inactive,inactive
CC(C)(C(=O)c1cccnc1)c1cccnc1,inactive,inactive,inactive,inactive,inactive,inactive,inactive,inactive,inactive,inactive,–,–,–,inactive,inactive,inactive,–,inactive,–,–
C=CCn1c(=O)n(CC=C)c(=O)n(CC=C)c1=O,inactive,inactive,inactive,inactive,inactive,inactive,inactive,inactive,inactive,inactive,inactive,inactive,–,inactive,–,inactive,inactive,inactive,inactive,inactive
COc1ccc(-c2cc(=O)c3c(O)cc(O[C@@H]4O[C@H](CO[C@@H]5O[C@@H](C)[C@H](O)[C@@H](O)[C@H]5O)[C@@H](O)[C@H](O)[C@H]4O)cc3o2)cc1O,inactive,inactive,inactive,inactive,inactive,inactive,inactive,inactive,inactive,inactive,–,inactive,inactive,inactive,inactive,inactive,inactive,inactive,inactive,inactive
CO[C@@]1(NC(=O)CSCC#N)C(=O)N2C(C(=O)O)=C(CSc3nnnn3C)CS[C@@H]21,inactive,inactive,inactive,inactive,inactive,inactive,inactive,inactive,inactive,inactive,–,–,–,inactive,inactive,inactive,inactive,–,–,–
